PubChem BioAssay (NCATS)
Results filed as inconclusive are left out. Where a call stands in place of a potency, no number is given. The source made the active and inactive calls. Unless noted, calls follow the shape of the dose curve; as a rule, active = well fitted cell-killing curve with a large enough effect; inconclusive = small, poorly fitted or top-dose-only effect; inactive = flat fitted curve, though single readings scatter.

How the values were obtained:
[1] = Cell Viability - LYMP2-025 (AID 976); also: potency is read from the fitted curve at half-maximal effect
Summary of the method: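 Human lymphoblastoid LYMP2-025 cells (2500/well) were pre-incubated 5 hr at 37 C, then treated with compounds for 24 hr at 37 C in complete medium. Viability was read as intracellular ATP by CellTiter-Glo luminescence; AC50 from Hill fits.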

[2] = Cell Viability - LYMP2-002 (AID 977); also: series mostly up to about 92 µM
Summary of the method: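 Luminescent ATP readout (CellTiter-Glo, 30 min room temperature) after 24 h compound exposure at 37 C of a human lymphoblastoid line, 2500 cells/well. AC50 values derived by standard Hill fitting of qHTS concentration-response data.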

[3] = Cell Viability - LYMP2-006 (AID 978); also: series mostly up to about 92 µM; nearly all actives have a fitted effect of over 60% in size
Summary of the method: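 Cells are seeded at 2500 per well and rested 5 hr at 37 C. Compounds are added across a concentration series for 24 hr at 37 C, after which ATP is quantified by luciferase luminescence.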

[4] = Cell Viability - LYMP2-007 (AID 979);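 also: cells exposed to compound for 24 h before reading; nearly all actives have a fitted effect of over 60% in size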
Summary of the method: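 Human lymphoblastoid cells (2500/well) were plated in complete medium, incubated 5 hr at 37 C, then exposed to compounds for 24 hr at 37 C. Intracellular ATP was read by CellTiter-Glo luminescence after 30 min at room temperature; AC50 from Hill fits.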

[5] = Cell Viability - LYMP2-008 (AID 980); also: nearly all actives have a fitted effect of over 60% in size
Summary of the method: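 Human lymphoblastoid cells (2500/well) were plated, held 5 hr at 37 C, then exposed to compounds for 24 hr at 37 C in complete medium. Intracellular ATP was read by CellTiter-Glo luminescence; AC50 from Hill-fitted concentration-response.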

[6] = Cell Viability - LYMP2-010 (AID 981); also: nearly all actives have a fitted effect of over 55% in size
Summary of the method: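 Human lymphoblastoid LYMP2-010 cells (2500/well) were preincubated 5 hr at 37 C, then exposed to compounds for 24 hr at 37 C in complete medium. Intracellular ATP was measured by CellTiter-Glo luminescence after 30 min at room temperature; AC50 from Hill-fitted concentration-response.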

[7] = Cell Viability - LYMP2-012 (AID 982);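 also: cellular ATP by luciferase luminescence where a drop means cytotoxicity; cells exposed to compound for one day before reading; nearly all actives have a fitted effect of over 55% in size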
[8] = Cell Viability - LYMP2-014 (AID 983); also: series mostly up to about 92 µM; nearly all actives have a fitted effect of over 50% in size
Summary of the method: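 Human lymphoblastoid cells (2500/well) were pre-incubated 5 hr at 37 C, then exposed to compounds in complete medium for 24 hr at 37 C. Intracellular ATP was read by CellTiter-Glo luminescence after 30 min at room temperature; AC50 from Hill fits.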

[9] = Cell Viability - LYMP2-016 (AID 984); also: nearly all actives have a fitted effect of over 55% in size
Summary of the method: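 Cells were seeded at 2500 per well and rested 5 hr before a 24 hr compound exposure at 37 C. Viability was then gauged as cellular ATP by luciferase luminescence, with AC50 values fitted to the Hill equation.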

[10] = Cell Viability - LYMP2-018 (AID 985); also: nearly all actives have a fitted effect of over 50% in size
Summary of the method: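 Human lymphoblastoid cells (2500/well) were pre-incubated 5 hr at 37 C, then exposed to compounds for 24 hr at 37 C in complete medium. Viability was read as intracellular ATP by CellTiter-Glo luminescence; AC50 values came from Hill-equation fits.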

[11] = Cell Viability - LYMP2-020 (AID 986); also: series mostly up to about 92 µM; nearly all actives have a fitted effect of over 55% in size
Summary of the method: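 Human lymphoblastoid cells, 2500/well, were pre-incubated 5 hr at 37 C, then exposed to compounds for 24 hr at 37 C in complete medium. Intracellular ATP was read by CellTiter-Glo luminescence, and AC50 was derived by Hill fitting of concentration-response data.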

[12] = Cell Viability - LYMP2-022 (AID 987); also: nearly all actives have a fitted effect of over 55% in size
Summary of the method: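 Human lymphoblastoid cells, 2500/well, preincubated 5 hr at 37 C, then exposed to compounds over a concentration range for 24 hr at 37 C in complete medium. Viability read as intracellular ATP by CellTiter-Glo luminescence after 30 min at room temperature; AC50 from Hill fits.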

[13] = Cell Viability - LYMP2-024 (AID 988); also: nearly all actives have a fitted effect of over 60% in size
Summary of the method: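 Human lymphoblastoid cells (2500/well) in complete medium were preincubated 5 hr at 37 C, then exposed to compounds for 24 hr at 37 C. Intracellular ATP was read by CellTiter-Glo luminescence; AC50 from Hill-equation fits of concentration-response data.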

[14] = Cell Viability - LYMP2-026 (AID 989); also: nearly all actives have a fitted effect of over 50% in size
Summary of the method: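 Human lymphoblastoid cells (2500/well) in complete medium were preincubated 5 hr at 37 C, then exposed to compounds for 24 hr at 37 C. Cellular ATP was read by CellTiter-Glo luminescence; AC50 from Hill-equation fits of concentration-response data.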

[15] = Cell Viability - LYMP1-002 - Assay at 24 hr (AID 993)
Summary of the method: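 Human lymphoblastoid LYMP1-002 cells, 2500/well in complete medium, were treated with compounds for 24 h at 37 C; intracellular ATP was read by CellTiter-Glo luminescence. AC50 values came from Hill-equation fits of qHTS concentration-response data.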

[16] = Cell Viability - LYMP1-002 - Assay at 40 hr (AID 994); also: nearly all actives have a fitted effect of over 60% in size
Summary of the method: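 Human lymphoblastoid cells, 2500/well in complete medium, were preincubated 5 hr at 37 C, then exposed to compounds for 40 hr at 37 C. Intracellular ATP was read by CellTiter-Glo luminescence after 30 min at room temperature; AC50 from Hill-equation fits.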

[17] = qHTS Assay for Identification of Small Molecule Inducers of Hypoxia Response (AID 2120; active = well fitted curve in the direction sought with a large enough effect in the signal ratio, with a control signal flat, not every such curve was filed as active; the % refers to the signal ratio)
Summary of the method: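 HRE-beta-lactamase reporter in CellSensor HRE-bla ME-180 cells, 2500 cells/well in Opti-MEM with 0.5% dialyzed FBS; compounds tested as titration series, 17 h at 37 degrees C. CCF4 substrate 2.5 h at room temperature; AC50 from 460/530 nm ratio.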

[18] = target: Estrogen receptor (Homo sapiens) (UniProt P03372); test: qHTS assay for small molecule antagonists of estrogen receptor alpha signaling (AID 588513; active = well fitted curve in the direction sought with a large enough effect in the signal ratio, with a control signal flat, not every such curve was filed as active; the % refers to the signal ratio)
Summary of the method: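 Fluorescence from CCF4 substrate after 2 h at room temperature gave reporter activity; cells had been exposed to compound and 0.5nM 17-beta-estradiol for 18 h at 37 C. Hill-equation fitting yielded IC50 and maximal response.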

[19] = target: Estrogen receptor (Homo sapiens) (UniProt P03372); test: qHTS assay for small molecule agonists of estrogen receptor alpha signaling (AID 588514; calls by dose curve; also: nearly all actives have a fitted effect of over 70% in size)
Summary of the method: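 ER-alpha-UAS-bla GripTite HEK 293 cells in medium with 2% charcoal/dextran-treated FBS were treated with compound titrations at 37 C for 18 hrs; beta-lactamase reporter read by CCF4 fluorescence after 2 hrs at RT.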

Estrogen receptor (Homo sapiens), sequence (P03372 whole entry, looked up): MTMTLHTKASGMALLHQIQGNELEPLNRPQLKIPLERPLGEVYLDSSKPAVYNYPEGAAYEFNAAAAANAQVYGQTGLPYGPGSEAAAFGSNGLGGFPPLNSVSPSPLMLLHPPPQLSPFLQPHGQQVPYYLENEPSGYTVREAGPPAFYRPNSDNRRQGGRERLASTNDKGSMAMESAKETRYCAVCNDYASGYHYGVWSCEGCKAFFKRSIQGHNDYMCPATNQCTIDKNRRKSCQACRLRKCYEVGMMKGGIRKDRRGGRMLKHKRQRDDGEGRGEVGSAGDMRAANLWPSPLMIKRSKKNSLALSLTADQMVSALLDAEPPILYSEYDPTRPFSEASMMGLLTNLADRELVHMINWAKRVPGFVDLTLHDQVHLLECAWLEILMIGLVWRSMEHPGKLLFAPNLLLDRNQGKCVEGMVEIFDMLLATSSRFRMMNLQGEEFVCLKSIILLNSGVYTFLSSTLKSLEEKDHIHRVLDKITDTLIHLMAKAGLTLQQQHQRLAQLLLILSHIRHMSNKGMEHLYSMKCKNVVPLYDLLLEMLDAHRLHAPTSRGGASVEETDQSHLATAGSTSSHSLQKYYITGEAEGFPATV

Row | SMILES | Potency [1] | Potency [2] | Potency [3] | Potency [4] | Potency [5] | Potency [6] | Potency [7] | Potency [8] | Potency [9] | Potency [10] | Potency [11] | Potency [12] | Potency [13] | outcome [14] | Potency [15] | Potency [16] | outcome [17] | outcome [18] | Potency [19]
1 | O=C(O)c1cc(Cl)cc(Cl)c1 | inactive | inactive | inactive | inactive | inactive | inactive | inactive | inactive | inactive | inactive | inactive | inactive | inactive | inactive | inactive | inactive | inactive | inactive | inactive
2 | O=C(O)c1cccc(Cl)c1Cl | inactive | inactive | inactive | inactive | inactive | inactive | inactive | inactive | inactive | inactive | inactive | inactive | inactive | inactive | inactive | inactive | inactive | inactive | inactive
3 | Cc1cc(C)cc(O)c1 | inactive | inactive | inactive | inactive | inactive | inactive | inactive | inactive | inactive | inactive | inactive | inactive | inactive | inactive | inactive | inactive | inactive | inactive | inactive
4 | CCCCCCC(=O)O | inactive | inactive | inactive | inactive | inactive | inactive | inactive | inactive | inactive | inactive | inactive | inactive | inactive | inactive | inactive | inactive | inactive | inactive | inactive
5 | c1ccc2c(c1)Oc1ccccc1S2 | 1 nM (active) | inactive | inactive | inactive | inactive | inactive | inactive | inactive | inactive | inactive | inactive | inactive | inactive | inactive | inactive | inactive | inactive | inactive | inactive
6 | Nc1cc(Cl)c([N+](=O)[O-])cc1O | inactive | inactive | inactive | inactive | inactive | inactive | inactive | inactive | inactive | inactive | inactive | inactive | inactive | inactive | inactive | inactive | inactive | inactive | inactive
7 | CCOc1cccc(N)c1 | inactive | inactive | inactive | inactive | inactive | inactive | inactive | inactive | inactive | inactive | inactive | inactive | inactive | inactive | inactive | inactive | inactive | inactive | inactive
8 | CCCCCCCCC/C=C/CC1CC(=O)OC1=O (centres undefined) | inactive | inactive | inactive | inactive | inactive | inactive | inactive | inactive | inactive | inactive | inactive | inactive | inactive | inactive | inactive | inactive | inactive | inactive | inactive
9 | C=C(C)C(=O)OCC(C)O (centres undefined) | inactive | inactive | inactive | inactive | inactive | inactive | inactive | inactive | inactive | inactive | inactive | inactive | inactive | inactive | inactive | inactive | inactive | inactive | inactive
10 | CCC=O | inactive | inactive | inactive | inactive | inactive | inactive | inactive | inactive | inactive | inactive | inactive | inactive | inactive | inactive | inactive | inactive | inactive | inactive | inactive
11 | Cc1cccc2ccccc12 | inactive | inactive | inactive | inactive | inactive | inactive | inactive | inactive | inactive | inactive | inactive | inactive | inactive | inactive | inactive | inactive | inactive | inactive | inactive
12 | Cc1ccco1 | inactive | inactive | inactive | inactive | inactive | inactive | inactive | inactive | inactive | inactive | inactive | inactive | inactive | inactive | inactive | inactive | inactive | inactive | inactive
13 | CC(=O)Nc1cccc(N)c1 | inactive | inactive | inactive | inactive | inactive | inactive | inactive | inactive | inactive | inactive | inactive | inactive | inactive | inactive | inactive | inactive | inactive | inactive | inactive
14 | COc1cccc2sc(N)nc12 | inactive | inactive | inactive | inactive | inactive | inactive | inactive | inactive | inactive | inactive | inactive | inactive | inactive | inactive | inactive | inactive | inactive | inactive | inactive
15 | Cc1ccc(C(C)(C)C)cc1 | inactive | inactive | inactive | inactive | inactive | inactive | inactive | inactive | inactive | inactive | inactive | inactive | inactive | inactive | inactive | inactive | inactive | inactive | inactive
16 | Cc1cc(C)cc([N+](=O)[O-])c1 | inactive | inactive | inactive | inactive | inactive | inactive | inactive | inactive | inactive | inactive | inactive | inactive | inactive | inactive | – | inactive | inactive | inactive | inactive
17 | C=CCCC | inactive | inactive | inactive | inactive | inactive | inactive | inactive | inactive | inactive | – | inactive | inactive | inactive | inactive | inactive | inactive | inactive | inactive | inactive
18 | CCOC(=O)OCC | inactive | inactive | inactive | inactive | inactive | inactive | inactive | inactive | inactive | inactive | inactive | inactive | inactive | – | inactive | inactive | inactive | inactive | inactive
19 | NC(N)=S | inactive | inactive | inactive | inactive | inactive | inactive | inactive | inactive | inactive | inactive | inactive | inactive | inactive | – | inactive | inactive | inactive | inactive | inactive
20 | CC(=O)Nc1ccccc1C | inactive | inactive | inactive | inactive | inactive | inactive | inactive | inactive | inactive | inactive | inactive | inactive | inactive | inactive | inactive | inactive | inactive | inactive | inactive
21 | C=CC(=O)NC(C)C | inactive | inactive | inactive | inactive | inactive | inactive | inactive | inactive | inactive | inactive | inactive | inactive | inactive | – | – | inactive | inactive | inactive | inactive
22 | Cc1cscn1 | inactive | inactive | inactive | inactive | inactive | inactive | inactive | inactive | inactive | – | inactive | inactive | inactive | inactive | inactive | inactive | inactive | inactive | inactive
23 | COC(=O)CCC(=O)OC | inactive | inactive | inactive | inactive | inactive | inactive | inactive | inactive | inactive | inactive | inactive | inactive | inactive | – | – | inactive | inactive | inactive | inactive
24 | NC(=O)c1ccccc1[N+](=O)[O-] | inactive | inactive | inactive | inactive | inactive | inactive | inactive | inactive | inactive | inactive | inactive | inactive | inactive | inactive | – | inactive | inactive | inactive | inactive
25 | CCCCC(CC)COCC1CO1 (centres undefined) | inactive | inactive | inactive | inactive | inactive | inactive | inactive | inactive | inactive | inactive | inactive | inactive | inactive | inactive | – | inactive | inactive | inactive | inactive
26 | Cc1cccc(C(=O)O)c1[N+](=O)[O-] | inactive | inactive | inactive | inactive | inactive | inactive | inactive | inactive | inactive | inactive | inactive | inactive | inactive | inactive | inactive | inactive | inactive | inactive | inactive
27 | CCOCCOCC | inactive | inactive | inactive | inactive | inactive | inactive | inactive | inactive | inactive | – | inactive | inactive | inactive | inactive | inactive | inactive | inactive | inactive | inactive
28 | OC/C(Br)=C(\Br)CO | inactive | inactive | inactive | inactive | inactive | inactive | inactive | inactive | inactive | inactive | inactive | inactive | inactive | – | inactive | inactive | inactive | inactive | inactive
